This note sets out measurements from PubChem BioAssay (Tox21).

Values joined by “and” are separate entries in the source; they are usually repeats but may differ in a detail not shown here. Equal values may be shown once. Results filed as inconclusive are left out. Entries that show only a call come without a potency. Unmarked numbers belong to inactive results. Active and inactive are the calls of the source. The call rests on the fitted dose curve; in most records, active means well fitted cell-killing curve with a large enough effect in the repeat runs; inconclusive means weak or mixed curves, or effect the other way; inactive means flat fitted curve, though single readings scatter.
Potency means the concentration at half of the fitted maximal effect.

The experiment in a line: Nuclear factor erythroid 2-related factor 2/antioxidant responsive element (Nrf2/ARE) small molecule agonists: qHTS cell viability counter screen in human keratinocytes (AID 1919968). Further: nearly all actives have a fitted effect of over 55% in size. The conditions noted are these: KeratinoSens HaCaT ARE cells viability, CellTiter-Fluor, 24 h; series mostly up to 92.4 µM; activity change, negative = cytotoxicity: at the top concentration. From the text: U.S. Tox21 Program National Center for Advancing Translational Sciences [NCATS] Division of Preclinical Innovation [DPI] U.S. Environmental Protection Agency [EPA] National Institutes of Environmental Health Sciences [NIEHS] National Toxicology Program [NTP] U.S. Food and Drug Administration [FDA] Tox21 Assay Overview: Oxidative stress has been implicated in the pathogenesis of a variety of diseases ranging from cancer to neurodegeneration. The antioxidant response element (ARE) signaling pathway plays an important role in the amelioration of oxidative stress. The KeratinoSens (Givaudan, Switzerland) is an in vitro test method which quantifies luciferase induction as a measure of activation of Keap1-Nrf2-antioxidationt/electrophile response element (ARE) dependant pathway in HaCaT human keratinocytes stably transfected with a selectable plasmid. The KeratinoSens assay is a cell-based assay with a reporter cell line to detect potential skin sensitizers by their ability to induce the Nrf2/ARE-response. The activation of the report gene under culture conditions can be detected by ONE-Glo Luciferase Assay System (Promega, Madison, WI). This cell line has been used to screen the Tox21 10K compound library to identify agonists that induce oxidative stress. The cytotoxicity of the Tox21 compound library against the KS-ARE cell line was tested in parallel by measuring the cell viability using CellTiter- Fluor assay system (Promega, Madison, WI) in the same wells.
Tox21 Assay Protocol Summary: HaCaT derived cell line KeratinoSens were dispensed at 1,500 cells/5uL/well in 1536-well white wall/solid bottom plates using a Multidrop Combi (ThermoFisher Scientific, Waltham, MA) dispenser. After the assay plates were incubated at 37 C/5% CO2 for 5 h, 23 nL of compounds dissolved in DMSO, positive controls or DMSO only was transferred to the assay plate by a pintool workstation (Kalypsys, San Diego, CA). The plates were incubated at 37 C/5% CO2 for 23 h, followed by addition of 1uL/well of CellTiter-Fluor reagent into the assay plates using a Flying Reagent Dispenser (Aurora Discovery, San Diego, CA) for cell viability readout that measures cytotoxicity. After 1 h incubation at 37 C/5% CO2 the fluorescence intensity was measured using a ViewLux (PerkinElmer, Shelton, CT) plate reader.
For orientation: Quantitative high-throughput screening tests each substance at several concentrations.
`CC(=O)C(Cl)Cl`: the “activity change, negative = cytotoxicity” value was -1.36%. For `CCSC(=O)N1CCCCCC1`, the Potency entry was “inactive”. For the compound `C[C@]12CC[C@H]3[C@@H](CC=C4C[C@@H](O)CC[C@@]43C)[C@@H]1CC[C@@H]2O`, the “activity change, negative = cytotoxicity” value is -0.516% [at 42.5 µM]. Consider `Clc1nc(Cl)nc(Nc2ccccc2Cl)n1`, for which the “activity change, negative = cytotoxicity” value was 2.76%.

Regarding `CCC(C)Cl` (stereo not given), the “activity change, negative = cytotoxicity” value is 8.49%. On to `C=C(C)CCl`, for which the Potency entry is “inactive”. In the case of `c1ccoc1`, the “activity change, negative = cytotoxicity” value is 0.945%. Take `Nc1cccc2ccccc12`: the Potency result was “inactive”.

For the compound `O=C(O)COc1ccc(Cl)cc1Cl`, the Potency result is “inactive”.

Turning to `C[C@]12CCC(=O)C[C@@H]1CC[C@@H]1[C@@H]2CC[C@]2(C)[C@@H](O)CC[C@@H]12`, the Potency entry was “inactive”. `c1cc2c(c(N3CCNCC3)c1)OCCO2`: the “activity change, negative = cytotoxicity” value was -0.334% [at 42.5 µM]. Turning to `CCCCOC(=O)c1ccccc1C(=O)OCCCC`, the Potency entry was “inactive”. As for `ClC1=C(Cl)C2(Cl)C3C(Cl)C=CC3C1(Cl)C2(Cl)Cl` (stereo not given), the Potency is 27.4 µM (active) and 61.1 µM (active). Still for that read-out and setting: then `Cc1ccc(N)cc1`, with “inactive”. Consider `CC(C)(O)C(Cl)(Cl)Cl`, for which the “activity change, negative = cytotoxicity” value was 0.537% [at 42.5 µM].

Take `O=C(O)CCl`: the Potency entry is “inactive”. Same read-out and setting: then `CCCCCCn1cc[n+](C)c1`, with “inactive”. On the same count and under the same terms, to `CC[n+]1ccccc1` belongs “inactive”. Regarding `Clc1ccc(C(Cl)(Cl)Cl)cn1`, the “activity change, negative = cytotoxicity” value was 1.15%. Turning to `CN(C)N=O`, the Potency result was “inactive”. Still for that read-out and setting: then `N#CCCCl`, with “inactive”; and `O=C(O)c1cc(Oc2ccc(C(F)(F)F)cc2Cl)ccc1[N+](=O)[O-]`, with “inactive”; and `CCOP(=S)(OCC)O/N=C(\C#N)c1ccccc1`, with “inactive”. For the compound `CC(C)(c1ccc(OCC2CO2)cc1)c1ccc(OCC2CO2)cc1` (stereo not given), the Potency was 49.2 µM (active). For `Nc1ccc(Cl)cc1N`, the “activity change, negative = cytotoxicity” value is 0.569%. With `ClCc1ccccc1CCl`, the “activity change, negative = cytotoxicity” value is -0.159%. With `CCCCOCC1CO1` (stereo not given), the Potency entry was “inactive”.

Regarding `O=[N+]([O-])c1ccc(Cl)cc1`, the Potency result was “inactive”. For the compound `CC(O)CN(CC(C)O)CC(C)O` (stereo not given), the Potency entry was “inactive”. Consider `Sc1ccccc1Cl`, for which the “activity change, negative = cytotoxicity” value was -1.28% [at 42.5 µM].

`CCCCCCCC[N+](C)(CCCCCCCC)CCCCCCCC`: the Potency is 5.44 µM (active) and 6.87 µM (active) and 15.4 µM (active). On to `Clc1cccc(Cl)c1Cl`, for which the Potency entry is “inactive”. In the case of `CC(=O)[O][Hg][c]1ccccc1`, the Potency is 1.08 µM (active) and 2.17 µM (active) and 3.35 µM (active).

As to `CCNc1nc(NC(C)(C)C)nc(SC)n1`, the Potency result is “inactive”.

For `NC(=O)OCCCc1ccccc1`, the “activity change, negative = cytotoxicity” value was -0.131% [at 42.5 µM]. Regarding `[Cl-].[Cl-].[Cl-].[Fe+3]`, the Potency result is “inactive”.

Turning to `Brc1ccc(Br)cc1`, the Potency entry was “inactive”.

As to `OC[P+](CO)(CO)CO`, the Potency result is “inactive”.

As for `CCCCCCCCC(=O)NCc1ccc(O)c(OC)c1`, the Potency entry was “inactive”.

Take `O=C(O)CCCOc1ccc(Cl)cc1Cl`: the Potency result is “inactive”.
